# Only some compounds are listed: those with a hit (about 4.1% of all), similar ones and a draw of the others.
# rCAG RNA binder: r(CAG) repeat RNA binding. TO-PRO-1 dye displacement fluorescence. inhibition, % at 3 µM. 370,000 tested, 1.3% active. AID 651821;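 active = inhibition above the plate cutoff, the mean of all test compounds on that plate plus 3 SD, cut at about 35% in these data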;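 note: higher means more dye released from RNA so lower well fluorescence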
# UHRF1 binding: blocks human UHRF1 binding to methylated DNA | 370,000 tested, 0.75% active | Q96T88 | UHRF1 binding to methylated oligo, TR-FRET | inhibition, % at 4.4 µM; in the data active = inhibition above about 21%;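 note: UHRF1 SRA domain binding a hemimethylated CpG hairpin DNA probe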
# Target sequence (Q96T88 whole entry, looked up, the tested form may be a part): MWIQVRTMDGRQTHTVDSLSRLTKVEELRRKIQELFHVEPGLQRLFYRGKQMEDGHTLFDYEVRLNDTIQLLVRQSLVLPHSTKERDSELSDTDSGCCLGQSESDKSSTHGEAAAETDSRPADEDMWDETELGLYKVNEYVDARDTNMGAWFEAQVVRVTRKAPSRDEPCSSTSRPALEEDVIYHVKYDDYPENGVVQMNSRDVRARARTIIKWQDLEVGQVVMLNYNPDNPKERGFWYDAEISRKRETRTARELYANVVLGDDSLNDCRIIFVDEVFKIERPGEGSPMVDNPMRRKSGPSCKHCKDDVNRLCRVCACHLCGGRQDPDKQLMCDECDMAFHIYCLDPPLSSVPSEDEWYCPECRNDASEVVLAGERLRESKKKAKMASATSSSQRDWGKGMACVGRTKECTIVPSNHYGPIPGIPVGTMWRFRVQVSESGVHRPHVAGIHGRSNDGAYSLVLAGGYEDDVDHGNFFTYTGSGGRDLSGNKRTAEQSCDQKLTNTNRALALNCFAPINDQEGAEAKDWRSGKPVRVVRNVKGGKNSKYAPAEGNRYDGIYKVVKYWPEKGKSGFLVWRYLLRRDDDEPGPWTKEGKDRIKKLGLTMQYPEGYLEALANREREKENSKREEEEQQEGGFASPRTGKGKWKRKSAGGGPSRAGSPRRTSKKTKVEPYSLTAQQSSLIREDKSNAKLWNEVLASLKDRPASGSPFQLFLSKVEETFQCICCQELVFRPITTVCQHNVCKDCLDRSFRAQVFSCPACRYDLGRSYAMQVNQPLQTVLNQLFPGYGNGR
# LEDGF integ inh: blocks HIV-1 LEDGF/p75-dependent DNA integration. TR-FRET IN-LEDGF/p75 DNA integration, Eu/Cy5. inhibition, % at 3.7 µM. 370,000 tested, 0.64% active. AID 743269;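 active = inhibition above the screen-wide mean plus 3 SD, cut at about 13% in these data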;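 note: signal is the Cy5 over europium emission ratio at 671 and 618 nm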
# MBD2 DNA inh: inhibitors of human MBD2 binding to methylated oligonucleotide | Q9UBB5 | TR-FRET | inhibition, % at 4.4 µM | 370,000 tested, 0.31% active | AID 686964; in the data active = inhibition above about 13%
# ABHD5 PLIN5 PPI: inhibitors of human ABHD5-perilipin-5 interaction | Q00G26+Q8WTS1 | 360,000 tested, 0.78% active | Split G. princeps luciferase complementation, luminescence, 4 h | inhibition, % at 4 µM;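 active = inhibition above the mean inhibition across every tested compound plus 3 SD, cut at about 22% in these data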
# PRMT1 FP inh: blocks human protein arginine methyltransferase 1; Q99873; recombinant PRMT1, activity-based probe fluorescence polarization; inhibition, % at 2.79 µM; 370,000 tested, 1.3% active; AID 652257;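 active = inhibition above about 21% made by adding two undisclosed values, limit read from the data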
# PRMT1 inh conf: PRMT1 (human) inhibition, FP confirmation; shares compounds with PRMT1 FP inh; AID 687036; inhibition, % at 2.79 µM; 3,300 tested, 42% active; recombinant His-PRMT1, activity-based probe fluorescence polarization;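 active = mean inhibition across replicates above the hit cutoff derived for the earlier primary screen, cut at about 22% in these data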
# Numbers stand for hits; - = inactive; . = not tested or not shown.
SMILES,rCAG RNA binder,UHRF1 binding,LEDGF integ inh,MBD2 DNA inh,ABHD5 PLIN5 PPI,PRMT1 FP inh,PRMT1 inh conf
CC(=O)Nc1ccc(Oc2cnc3ccccc3n2)cc1,-,-,-,-,-,-,.
CCCN1CCCCC(NC(C)=O)C1=O (centres undefined),-,-,-,-,.,-,.
C[C@H](CO)N1C[C@H](C)[C@H](CN(C)S(=O)(=O)c2cccc(F)c2)OCc2ccccc2-c2c(n(C)c3ccccc23)C1=O,-,-,-,-,-,33.8,-
CC1(C)CC(=O)C2=C(C1)Nc1[nH]c(=S)[nH]c(=O)c1C2c1ccccc1 (centres undefined),-,-,-,-,-,66,-
CC(C)CCN(C)C1CCN(C(=O)NCc2ccccc2)CC1,-,-,-,-,.,-,.
Cc1ccc2occ(/C=N/NC(=O)c3ccc(Cl)cc3)c(=O)c2c1,-,-,-,-,-,-,.
Cc1cc2c(=O)n(Cc3ccco3)c(SCC(=O)NCc3ccco3)nc2s1,-,-,-,-,-,58,-
COc1ccccc1CN(Cc1cc2cc3c(cc2[nH]c1=O)OCCO3)Cc1nnnn1Cc1ccco1,-,-,-,-,-,36,-
Cc1ccc(NC(=O)CSc2ncc3ccccn23)cc1C,-,-,-,-,-,28,-
COC(=O)c1ccccc1NS(=O)(=O)c1ccc2c3c(cccc13)C(=O)N2,-,-,-,-,-,-,.
CCCC1CCC2(CC1)CCC2OC(=S)NCc1ccc(Cl)cc1 (centres undefined),.,-,-,-,.,-,.
O=C(C(=O)N1CCC(CNC(=O)c2cccs2)CC1)c1cc2ccccc2o1,-,-,-,-,.,-,.
CC(C)N(C(=O)c1nn(C)c2c1CSc1ccccc1-2)C1CCCCC1,-,-,-,-,-,39,-
Cc1cc(C)n2c(=S)[nH]nc2n1,-,-,-,-,-,56,91
Cc1ccc(S(=O)(=O)SCCCSS(=O)(=O)c2ccc(C)cc2)cc1,-,-,-,-,-,96,91
NS(=O)(=O)c1ccc(N/N=C/c2ccc(C(=O)O)cc2)c([N+](=O)[O-])c1,-,-,-,-,-,-,.
COCCNC(=O)C1CCCN(C(=O)c2oc3ccccc3c2C)CC1 (centres undefined),-,-,-,-,-,46,-
CCOC(=O)CC(=O)CSc1ncnc2c1nnn2-c1ccc(OC)cc1,-,-,-,-,-,62,79
O=C1CCCC2=C1C(c1ccc(Br)cc1)c1c([nH]c(=S)[nH]c1=O)N2 (centres undefined),-,-,-,-,-,49,38
Fc1ccc(CSc2nnc3ccccn23)c(Cl)c1,-,-,-,-,-,46,-
Cc1noc(C)c1S(=O)(=O)N(C)C[C@@H]1OCc2cnnn2CCCC(=O)N([C@@H](C)CO)C[C@@H]1C,-,-,-,-,.,-,.
Cc1ccc(-c2cc(-c3ccccc3)c(C#N)c(N)n2)o1,-,-,-,-,-,30.3,66.2
CCCCN=Cc1c(C)[nH]n(-c2ccccc2)c1=S,-,-,-,-,-,26.1,-
Cc1ccc(C2=NC3(CCCC3)N=C2SCC(=O)Nc2ccc3c(c2)OCCO3)cc1,-,-,-,-,-,55,47
CS(=O)(=O)c1ccc2nc(N)sc2c1,-,-,-,-,-,-,.
SMILES,rCAG RNA binder,UHRF1 binding,LEDGF integ inh,MBD2 DNA inh,ABHD5 PLIN5 PPI,PRMT1 FP inh,PRMT1 inh conf
Cc1cc(Cl)ccc1OCc1n[nH]c(=S)n1C1CCCCC1,-,-,-,-,-,26,-
Cc1ccc(S(=O)(=O)SC/C=C/CSS(=O)(=O)c2ccc(C)cc2)cc1,-,-,-,-,-,87,91
O=C(CSC1=NCCN1)Nc1ccccc1[N+](=O)[O-],-,-,-,-,-,55,-
COc1ccc(CNC(=O)N(C)C[C@@H]2OCc3ccccc3-c3c(n(C)c4ccccc34)C(=O)N([C@@H](C)CO)C[C@@H]2C)cc1,-,-,-,-,.,-,.
CC(=O)NC1C(=O)N=C(SCC(=O)Nc2ccc(C(F)(F)F)cc2Cl)NC1=O (centres undefined),-,-,-,-,-,38,-
O=C(NC1CCCCN(Cc2cccc(Cl)c2)C1=O)c1ccc(-c2ccccc2)cc1 (centres undefined),-,-,-,-,.,-,.
C[C@@H]1CN([C@@H](C)CO)C(=O)CCCn2cc(nn2)CO[C@H]1CN(C)C(=O)Nc1ccc(C(F)(F)F)cc1,-,-,-,-,.,-,.
O=C(NCc1ccccc1)[C@H]1CCCN1C(=O)[C@H]1CCCN1C(=O)c1ccc(F)c(F)c1,-,-,-,-,.,-,.
COc1ccccc1N1CCN(C(=O)c2ccc3c(c2)nc(C)n3-c2cc(OC)c(OC)c(OC)c2)CC1,-,-,-,-,.,-,.
COc1ccc(N=Nc2nc3cc(Br)c(Br)cc3n2C)c(OC)c1,-,-,-,-,-,69,49
CCOc1ccccc1NC(=O)/C=C/C(N)=O,-,-,-,-,-,61,47
CCCC(c1nnnn1CCOC)N(Cc1cc2cc(C)c(C)cc2[nH]c1=O)CC1CCCO1 (centres undefined),-,-,-,-,-,26,-
Cc1ccc(NC(=O)C2CCN(S(=O)(=O)c3c(C)noc3/C=C/c3ccco3)CC2)nc1,-,-,-,-,-,-,.
CCC1=NN2C(=N)/C(=C\c3cccn3-c3c(C)cccc3C)C(=O)N=C2S1,-,-,-,-,-,-,.
c1cncc(CNc2ccc3c(c2)OCO3)c1,-,-,-,-,-,75,-
O=C(c1nnsc1S(=O)c1ccc(Cl)cc1)N1CCOCC1 (centres undefined),-,-,-,-,73,54,66
Cc1cccc(Nc2nc(N3CCOCC3)nc(N3CCOCC3)n2)c1,-,-,-,-,-,-,.
CCOC(=O)NC(=O)C(/C=N/c1sccc1C(=O)OC)=C(\C)O,-,-,-,-,-,45.0,-
O=C1NC(c2ccco2)Nc2sc3c(c21)CCN(Cc1ccccc1)C3 (centres undefined),-,-,-,-,-,31,-
O=C(CSc1nc2c(sc3ccccc32)c(=O)n1CCCN1CCCC1)NCc1ccco1,-,-,-,-,-,27,-
CC1(c2nnnn2Cc2ccccc2)CSCC(=O)N1Cc1cccs1 (centres undefined),-,-,-,-,.,-,.
C=CCn1c(Cc2ccccc2)n[nH]c1=S,-,-,-,-,-,-,.
COc1ccc(S[C@]2(C(=O)NCC(C)C)CC(=O)N[C@@H]2c2ccc(OC)cc2)cc1,-,-,-,-,.,-,.
COc1cccc(CNC(=O)Cn2c(-c3ccccc3)cc(C(C)=O)c2C)c1OC,-,-,-,-,.,-,.
CCOC(=O)C1=C(CSc2nc3c(cc2C#N)CN(C)CC3)OC(N)=C(C#N)C1c1ccncc1 (centres undefined),-,-,-,-,-,24.8,-
CC(C)NC(=O)c1sc2nc(-c3cccs3)cc(-c3cccs3)c2c1N,-,-,-,-,.,30,-

# Screens: PubChem, The Scripps Research Institute Molecular Screening Center
